Over roughly 68,000 sequences, “fluorescence intensity (a.u.)” has its median near 9,100; the highest 2% begin near 16,000. The sample holds the highest values, similar sequences and a random draw of the others, so the mix is not that of the screen.
The sequences below were run against OsWRKY34 (Oryza sativa, UniProt Q0JBA9 1-250) (assay: protein-binding microarray (RPBM); PBS, 2% BSA, 51.3 ng/ul salmon testes DNA, 50 uM zinc acetate, 200 nM TF, 25 C, 1 h; high values mean tight binding). Conditions: protein: recombinant; tags: N-terminal polyhistidine and DsRed monomer fusion (pET32a); label: CyDye5-dUTP incorporated in the synthesized complementary strand; 3' TTTTT single-stranded linker to array surface; dsDNA, one strand shown.
Chain of OsWRKY34 (Q0JBA9 entry or part of it): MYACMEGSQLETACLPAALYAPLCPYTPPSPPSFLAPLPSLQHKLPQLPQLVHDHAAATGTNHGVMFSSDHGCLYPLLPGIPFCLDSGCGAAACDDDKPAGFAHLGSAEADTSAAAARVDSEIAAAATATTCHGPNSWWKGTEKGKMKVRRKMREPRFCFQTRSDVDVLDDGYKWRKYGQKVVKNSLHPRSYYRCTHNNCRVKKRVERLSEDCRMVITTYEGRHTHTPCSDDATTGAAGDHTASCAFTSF
How it was run: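 Per-feature fluorescence intensity (arbitrary units), read on an Axon 4000B scanner, is the binding signal. Transcription factors carrying an N-terminal polyhistidine tag and DsRed fusion were expressed in E. coli BL21-CodonPlus and purified on Ni–NTA. A custom Agilent array, made double-stranded by primer extension with Cy5-dUTP and blocked with 2% BSA, was incubated with 200 nM protein in PBS, 2% BSA, salmon testes DNA and 50 µM zinc acetate at 25 °C for 1 h and then washed.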
In the case of “ATTGTTTTTTTTCTTTCTTTTTGCAAATCTCGCTTCGCTTCGGAGTCACCTAGTGCAG”, the binding signal is reported as 8540 fluorescence intensity (a.u.).
In the case of “CTGCTGCGAGGGTGGGTGTTGCTTGTACCGGGCGGGGATGCGGAGTCACCTAGTGCAG”, the binding signal is reported as 20300 fluorescence intensity (a.u.).
In the case of “TTTTTTTTCTTTCTGTTCTGTTTCTGTTGAGAAACAAAGACGGAGTCACCTAGTGCAG”, the binding signal is reported as 8450 fluorescence intensity (a.u.).
With “ACGGTGCCGAACGAGCTTGGGGATGGGGACGGCGGCGGGGCGGAGTCACCTAGTGCAG” the binding signal was 10200 fluorescence intensity (a.u.).
In the case of “GCTTCACCTTCGGCTTCGACTTCGGCTTCGTTTCCTCTTCCGGAGTCACCTAGTGCAG”, the binding signal is reported as 18600 fluorescence intensity (a.u.).
For “GATATGCATTTTCCCTGCTTTCCCTGCTTTTCCCCTTTTTCGGAGTCACCTAGTGCAG”, the binding signal was 16400 fluorescence intensity (a.u.).
In the case of “CTGGGGAGGGCGACGGCGCAGTGCGGGGTGGACGGGAGCGCGGAGTCACCTAGTGCAG”, the binding signal is reported as 8270 fluorescence intensity (a.u.).
“CTGCGGCGAGAGGTGGGAGGCGGGGCGGTTGTACGTGTGCCGGAGTCACCTAGTGCAG” was tested, and the binding signal was 11000 fluorescence intensity (a.u.).
In the case of “AAGTGCTCGATCGGGAGCGGTGGTGGTGGTGGGGAGAGAGCGGAGTCACCTAGTGCAG”, the binding signal is reported as 11300 fluorescence intensity (a.u.).
With “CCTTCCCATGCTGCTGTGATGTGTCATACGCCGCCGCCACCGGAGTCACCTAGTGCAG” the binding signal was 9920 fluorescence intensity (a.u.).
For “CATTTGACTTTTTTCTAGTCAAAGTTATTTATATTTAATTCGGAGTCACCTAGTGCAG”, the binding signal was 14100 fluorescence intensity (a.u.).
With “TCTTCTTTTGTTGTCTTCTGCTATCCAATCTCTTGTCAAACGGAGTCACCTAGTGCAG” the binding signal was 10500 fluorescence intensity (a.u.).
For “CATGATCGCTGTGCACCTTCTGAATCATCTCTTCAATGGCCGGAGTCACCTAGTGCAG”, the binding signal was 9780 fluorescence intensity (a.u.).
“ATCCTGGACTATGGCTTTCTCTCGTAGCACGATTTTTCTTCGGAGTCACCTAGTGCAG” was tested, and the binding signal was 10600 fluorescence intensity (a.u.).
“ACTAGTTGAAGGAGTTGGGGCTATAAATGGGTGGTGCTATCGGAGTCACCTAGTGCAG” was tested, and the binding signal was 10900 fluorescence intensity (a.u.).
With “TGCCAATGCCAGGGTTTTCGTCGGTTTTACATAAATTAACCGGAGTCACCTAGTGCAG” the binding signal was 8500 fluorescence intensity (a.u.).
With “GAACCTAGAAATATTGTCTGTTTTCCTGCCGAACTGAACTCGGAGTCACCTAGTGCAG” the binding signal was 9900 fluorescence intensity (a.u.).
With “ATCCGTCCGTTTCGTTCCGTACGAACCGCCGGCGTTCAAACGGAGTCACCTAGTGCAG” the binding signal was 8580 fluorescence intensity (a.u.).
In the case of “TTCAAAATGTTTGACACCGTTGACTTTTTAACACATGATCCGGAGTCACCTAGTGCAG”, the binding signal is reported as 32400 fluorescence intensity (a.u.).
In the case of “CGGCTTCTCGCTTTCTTGTTTCTCGTGGAGTTGCTTTTTTCGGAGTCACCTAGTGCAG”, the binding signal is reported as 17500 fluorescence intensity (a.u.).
In the case of “TAAAACGAATGGTCAAACGTTGGTCGAAAAGTCAACGGCGCGGAGTCACCTAGTGCAG”, the binding signal is reported as 14400 fluorescence intensity (a.u.).
For “TGGTGTCTCATAATTCTCTACATGGTATCAAATACTGGTTCGGAGTCACCTAGTGCAG”, the binding signal was 9610 fluorescence intensity (a.u.).
With “CTTGGGCGTCTTGTGTTTGTGGGTGAGGTAGCCAGCTGCCCGGAGTCACCTAGTGCAG” the binding signal was 9910 fluorescence intensity (a.u.).
“GACACTGTTGACTTTTTAGCACATATTTGACCGTTCGTCTCGGAGTCACCTAGTGCAG” was tested, and the binding signal was 21300 fluorescence intensity (a.u.).
For “TTCACGTTCAATGTTTGACCGTTCGTCTTATTTGAAAATTCGGAGTCACCTAGTGCAG”, the binding signal was 8550 fluorescence intensity (a.u.).
In the case of “TAGGGTTTGGTTGGGTTTTTGGGTGTTTTCAGACGGAGAGCGGAGTCACCTAGTGCAG”, the binding signal is reported as 12800 fluorescence intensity (a.u.).
With “TAATTACCTCTCTTTAGTTTTGGGGTATGTGTGCTTGGTTCGGAGTCACCTAGTGCAG” the binding signal was 9680 fluorescence intensity (a.u.).
With “GTTGACGGGGTTTGTGAGGTGTGGCGGTGACTTGGAAAGACGGAGTCACCTAGTGCAG” the binding signal was 10100 fluorescence intensity (a.u.).
“AGGATCGAGGAATTCAGTTAAGCAAAAATATTTATACATGCGGAGTCACCTAGTGCAG” was tested, and the binding signal was 47600 fluorescence intensity (a.u.).
For “CCGTTGACTTTTTAGTACGTGTTTGATTCATTCTTAAATACGGAGTCACCTAGTGCAG”, the binding signal was 16200 fluorescence intensity (a.u.).
“TTAATGTATGACGCCGTTGACTTTTTAATAAACGTTTGACCGGAGTCACCTAGTGCAG” was tested, and the binding signal was 40900 fluorescence intensity (a.u.).
“ATATGGCATCTCGGTTTCGTCTTAACAGGGTATTGCACTACGGAGTCACCTAGTGCAG” was tested, and the binding signal was 9900 fluorescence intensity (a.u.).
For “TACTCGTTTGGTTGTAATTTTTTTCCGCGTCTTTTCATCTCGGAGTCACCTAGTGCAG”, the binding signal was 11200 fluorescence intensity (a.u.).
For “GCGCATGGTGTTCGGGAAGAAGTACATCGTCGAGGAGGGGCGGAGTCACCTAGTGCAG”, the binding signal was 8540 fluorescence intensity (a.u.).
In the case of “TTTTTGGGTGGGAGTTGTATTTTTTTAACATGTGGGAAAACGGAGTCACCTAGTGCAG”, the binding signal is reported as 21300 fluorescence intensity (a.u.).
With “GTGCGACGGCGGCGGCGAAGTCAGTCCCCTCCTCGAGGGGCGGAGTCACCTAGTGCAG” the binding signal was 27700 fluorescence intensity (a.u.).
In the case of “CACACAGCATCGTTTGGATTAATCACCGAACCGATCGACCCGGAGTCACCTAGTGCAG”, the binding signal is reported as 8400 fluorescence intensity (a.u.).
For “TGATTTTTGTCCCACGTGGCATTGACGTGGCGCTTATGTGCGGAGTCACCTAGTGCAG”, the binding signal was 8850 fluorescence intensity (a.u.).
With “GGGCTGTTGTGTGTGTGTTTTGCGACGTGCCGTGCTGGGCCGGAGTCACCTAGTGCAG” the binding signal was 8290 fluorescence intensity (a.u.).
For “TCCCCACCTGTCAGTACTTATGTTTTGACTTTTTGACCCACGGAGTCACCTAGTGCAG”, the binding signal was 14300 fluorescence intensity (a.u.).
In the case of “GCTTACTGGTTATGGTTGGTAGGGTTGGACGTGTAACAGACGGAGTCACCTAGTGCAG”, the binding signal is reported as 20900 fluorescence intensity (a.u.).
“CCTCTCCTAGGTTAAGTTTTTTTGGGGCGAAGGGAGTATTCGGAGTCACCTAGTGCAG” was tested, and the binding signal was 8120 fluorescence intensity (a.u.).
“CAAAACAGCCGCGTTTTGGCTCACTAGTCACTTGTTTGACCGGAGTCACCTAGTGCAG” was tested, and the binding signal was 9710 fluorescence intensity (a.u.).
With “CACCACCTTTGTTTGCTGCTCTCCATTTTTTTTCTTCGTTCGGAGTCACCTAGTGCAG” the binding signal was 10200 fluorescence intensity (a.u.).
For “TCCGTTTCGGAATGTTTGACGCCGTTGACTTTTTATTACACGGAGTCACCTAGTGCAG”, the binding signal was 25400 fluorescence intensity (a.u.).

Reference: PMC7819943, “Rice protein-binding microarrays: a tool to detect cis-acting elements near promoter regions in rice”
